We go through 27 compounds from the supplement of paper PMC13380429.

The test system of assay [1] is Vero E6 infected with SARS-CoV-2. Briefly: morphology score (similarity to uninfected cells); higher = more like uninfected cells. Conditions: 24 h.
Assay [2] shares this test system. Put plainly: SARS-CoV-2 infection rate relative to infected DMSO; higher = more infection, active = 60 or less. To be noted: 24 h.

Turning to `CCCCCCCCCCCCCCCC[N+](C)(C)Cc1ccccc1` [benzyldimethylhexadecylammonium] (10 µM), in assay [1], the morphology score was determined as 0.298. For the same compound, the SARS-CoV-2 infection rate in assay [2] was 80% (inactive).
The matching figures for `c1cnc2c([O][Ga]([O]c3cccc4cccnc34)[O]c3cccc4cccnc34)cccc2c1` [gallium-triquinolin-8-olate] (10 µM): 0.775 and 16.5% (active).
For `CC(=O)N[C@@H](Cc1ccc(O)cc1)C(=O)O` [N-acetyl-tyrosine] (10 µM), in that order: -0.058 and 114% (inactive).
The compound `COCCOc1ccc(N2CCN(CCn3ncc4c3nc(N)n3nc(-c5ccco5)nc43)CC2)cc1` [preladenant] (10 µM) had a morphology score in assay [1] of 0.0084. The SARS-CoV-2 infection rate in assay [2] was 111% (inactive).
`O=C(O)/C=C1\CCCc2ccccc2[C@H]1O` (racemic) (10 µM) showed a morphology score in assay [1] of 0.0116. Moreover, the SARS-CoV-2 infection rate in assay [2] is 100% (inactive).
The matching figures for `FC(F)(F)C(F)(F)C(F)(F)N(C(F)(F)C(F)(F)C(F)(F)F)C(F)(F)C(F)(F)C(F)(F)F` [perfluamine] (10 µM): 0.16 and 92.5% (inactive).
Consider `NS(=O)(=O)c1ccc(NC(=O)Nc2ccc(F)cc2)cc1` (10 µM), for which the morphology score in assay [1] was 0.0694. Besides, the SARS-CoV-2 infection rate in assay [2] is 108% (inactive).
In turn, `CCOP(=S)(OCC)Oc1cc(C)nc(C(C)C)n1` [dimpylate] (10 µM) came in with a morphology score in assay [1] of -0.0379. In addition, the SARS-CoV-2 infection rate in assay [2] was 116% (inactive).
The matching figures for `COc1cc2c(cc1-c1c(C)noc1C)ncc1[nH]c(=O)n([C@H](C)c3ccccn3)c12` (10 µM): -0.154 and 112% (inactive).
The matching figures for `C[C@H](N)C(=O)O` [L-alanine] (10 µM): -0.118 and 111% (inactive).
`CN[C@@H](C)C(=O)N[C@H]1CCCC[C@H]2CC[C@@H](C(=O)N[C@@H](c3ccccc3)c3cn(CCCCc4ccc(CCCCn5cc([C@@H](NC(=O)[C@@H]6CC[C@@H]7CCCC[C@H](NC(=O)[C@H](C)NC)C(=O)N76)c6ccccc6)nn5)cc4)nn3)N2C1=O` (10 µM): the morphology score in assay [1] was determined as 0.155. In addition, the SARS-CoV-2 infection rate in assay [2] was 98% (inactive).
The matching figures for `OC[C@H]1O[C@@H](c2ccc(F)c(Cc3cc4ccccc4s3)c2)[C@H](O)[C@@H](O)[C@@H]1O` [ipragliflozin-L-proline] (10 µM): 0.0125 and 110% (inactive).
`CCC(c1ccccc1)c1c(O)c2ccccc2oc1=O` (centres undefined) [phenprocoumon] (10 µM) yielded a morphology score in assay [1] of 0.0901. The SARS-CoV-2 infection rate in assay [2] is 102% (inactive).
For the compound `O=C1OC(c2ccc(O)cc2)(c2ccc(O)cc2)c2ccccc21` [phenolphthalein] (10 µM), the morphology score in assay [1] was determined as 0.0414. The SARS-CoV-2 infection rate in assay [2] was 110% (inactive).
In assay [1], `CCOC(=O)c1ccccc1OC(=O)CCCCCCCC(=O)Oc1ccccc1C(=O)OCC` (10 µM) had a morphology score of 0.166. Further, the SARS-CoV-2 infection rate in assay [2] is 100% (inactive).
For `Cc1cc2c(s1)Nc1ccccc1N=C2N1CCN(C)CC1` [olanzapine] (10 µM), in that order: -0.0599 and 108% (inactive).
Take `O=C(NNC(=O)c1ccc(CNS(=O)(=O)c2ccc(F)c(Cl)c2)cc1)c1ccccc1` (10 µM): in assay [1], the morphology score is -0.0845. Moreover, the SARS-CoV-2 infection rate in assay [2] is 114% (inactive).
For `Nc1ccn([C@H]2CC[C@@H](CO)O2)c(=O)n1` [zalcitabine] (10 µM), in that order: 0.0931 and 104% (inactive).
The matching figures for `Cc1sc2c(c1C)C(c1ccc(Cl)cc1)=N[C@@H](CC(=O)Nc1ccc(OCCOCCOCCOCCNc3cccc4c3C(=O)N(C3CCC(=O)NC3=O)C4=O)cc1)c1nnc(C)n1-2` (some centres undefined) (10 µM): -0.0682 and 100% (inactive).
In assay [1], `CS(=O)(=O)c1ccc([C@@H](O)[C@@H](CO)NC(=O)C(Cl)Cl)cc1` [thiamphenicol] (10 µM) gave a morphology score of -0.172. The SARS-CoV-2 infection rate in assay [2] is 118% (inactive).
`Oc1ccc(Nc2nc(-c3ccc(Cl)cc3)cs2)cc1` (10 µM) had a morphology score in assay [1] of 0.129. In addition, the SARS-CoV-2 infection rate in assay [2] was 106% (inactive).
As to `NCC(=O)O` (10 µM), in assay [1], the morphology score was found to be 0.146. The SARS-CoV-2 infection rate in assay [2] is 104% (inactive).
The matching figures for `Cc1ncc(CSSCc2cnc(C)c(O)c2CO)c(CO)c1O` [pyritinol] (10 µM): 0.0152 and 100% (inactive).
For `O=C(NCCO)c1cc(C(=O)NCCO)cc(C(=O)NCCO)c1` (10 µM), in that order: 0.0411 and 102% (inactive).
The matching figures for `O=C1c2ccccc2C(=O)c2ccccc21` [anthraquinone] (10 µM): 0.166 and 103% (inactive).
With `CN1CCN(C2CCN(C(=O)Nc3cc(Oc4ccc(NC(=O)C5(C(=O)Nc6ccc(F)cc6)CC5)c(F)c4)ccn3)CC2)CC1` [golvatinib] (0.833333 µM), the morphology score in assay [1] was 0.0621. In addition, in assay [2], the SARS-CoV-2 infection rate is 104% (inactive).
For `CN[C@@H]1[C@H](O[C@H]2[C@H](O[C@H]3[C@H](O)[C@@H](O)[C@H](NC(=N)N)[C@@H](O)[C@@H]3NC(=N)N)O[C@@H](C)[C@]2(O)CO)O[C@@H](CO)[C@H](O)[C@H]1O` [dihydrostreptomycin] (10 µM), in that order: -0.0119 and 114% (inactive).
